This is an account of results in publication PMC4336329 (PLoS ONE, 2015).

Hit rate of the full screen: of about 310,000 compounds, about 14,000 (4.5%) showed an effect of 50% or more. Effects have a minus sign here. Only a selection was taken, and strong results are over-represented in it overall.
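Note: peak tail current of the secondary pulse compared with the same well before compound.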

The assay deals with human ether-à-go-go-related gene (hERG) potassium channel (human, UniProt Q12809). Put plainly: primary screen, population patch clamp on CHO cells stably expressing hERG; higher = less effect of the substance.
human ether-à-go-go-related gene (hERG) potassium channel, sequence (Q12809 whole entry, looked up): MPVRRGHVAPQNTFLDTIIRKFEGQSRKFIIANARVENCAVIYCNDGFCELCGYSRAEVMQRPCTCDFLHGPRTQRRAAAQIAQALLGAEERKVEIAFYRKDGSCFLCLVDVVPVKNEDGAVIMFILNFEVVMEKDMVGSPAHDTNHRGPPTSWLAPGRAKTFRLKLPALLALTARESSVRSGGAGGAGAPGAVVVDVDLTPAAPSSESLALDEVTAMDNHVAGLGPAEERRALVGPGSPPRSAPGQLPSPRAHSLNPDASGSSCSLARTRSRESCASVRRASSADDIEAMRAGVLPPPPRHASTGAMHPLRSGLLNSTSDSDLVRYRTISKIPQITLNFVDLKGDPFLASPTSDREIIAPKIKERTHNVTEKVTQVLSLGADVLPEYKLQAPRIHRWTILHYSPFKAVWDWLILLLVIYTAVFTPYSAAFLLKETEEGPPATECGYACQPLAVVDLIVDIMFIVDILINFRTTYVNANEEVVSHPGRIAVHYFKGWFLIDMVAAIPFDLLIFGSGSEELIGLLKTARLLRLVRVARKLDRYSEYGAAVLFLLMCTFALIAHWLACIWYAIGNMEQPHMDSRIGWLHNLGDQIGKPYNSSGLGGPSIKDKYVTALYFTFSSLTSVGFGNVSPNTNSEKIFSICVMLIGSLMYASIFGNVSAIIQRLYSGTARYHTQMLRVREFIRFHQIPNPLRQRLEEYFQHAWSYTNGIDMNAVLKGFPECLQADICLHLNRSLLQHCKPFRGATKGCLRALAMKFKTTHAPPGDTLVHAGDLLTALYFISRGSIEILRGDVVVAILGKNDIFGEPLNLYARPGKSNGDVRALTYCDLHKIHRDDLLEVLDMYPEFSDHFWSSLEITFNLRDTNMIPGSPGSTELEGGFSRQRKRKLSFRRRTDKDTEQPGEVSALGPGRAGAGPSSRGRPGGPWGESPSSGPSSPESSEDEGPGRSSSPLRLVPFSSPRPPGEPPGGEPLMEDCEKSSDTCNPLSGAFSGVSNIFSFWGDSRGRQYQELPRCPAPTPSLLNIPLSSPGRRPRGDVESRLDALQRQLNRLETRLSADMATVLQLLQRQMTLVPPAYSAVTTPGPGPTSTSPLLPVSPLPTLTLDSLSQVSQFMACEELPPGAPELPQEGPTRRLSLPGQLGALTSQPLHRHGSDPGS
In the case of `COc1ccc(O)c(-c2cn[nH]c2-c2cccs2)c1`, the “hERG current change (%, negative = inhibition) at 10uM” value is 7.6%.

With `CC(=O)NC1(c2cccc(F)c2)CCN(C(=O)Nc2ccc(C#N)cc2)CC1`, the “hERG current change (%, negative = inhibition) at 10uM” value is on record as -13.8%.

In the case of `COc1ccc(C2NC(c3ccc(OC)cc3)C([N+](=O)[O-])C(C)(C)C2[N+](=O)[O-])cc1` (centres unmarked), the “hERG current change (%, negative = inhibition) at 10uM” value was 41.2%.

With `Cn1nc(-c2ccccc2)c(C(=O)Nc2ccc(Cl)cc2)c1Cl`, the “hERG current change (%, negative = inhibition) at 10uM” value is recorded as -12.7%.

Consider `CCOc1ccc(NC(=O)CN(C)C(=O)c2ccc(C3SCCS3)cc2)cc1OCC`, for which the “hERG current change (%, negative = inhibition) at 10uM” value is given as -0.427%.

Regarding `Cc1cccc(N2CCN(C(=O)Cn3nc(Cc4ccncc4)c4ccccc4c3=O)CC2)c1C`, the “hERG current change (%, negative = inhibition) at 10uM” value is -61.3%.

Consider `Cl.O=C(NCCN1CCOCC1)c1ccc(Cl)c(S(=O)(=O)N2CCCCCC2)c1`, for which the “hERG current change (%, negative = inhibition) at 10uM” value is -40.1%.

For `Cc1ccc2nc(NC(=O)c3ccc(-c4nc5ccccc5s4)s3)sc2c1`, the “hERG current change (%, negative = inhibition) at 10uM” value is listed as 0.614%.

For the compound `O=C(Nc1ccccc1Cl)OC1CCCCC1`, the “hERG current change (%, negative = inhibition) at 10uM” value was determined as 22.7%.

Regarding `CN(C(=O)/C=C/c1ccccc1)C1CCCCC1`, the “hERG current change (%, negative = inhibition) at 10uM” value is on record as 1.32%.

For `Cc1ccnc(NC(=O)CCCc2ccccc2)c1`, the “hERG current change (%, negative = inhibition) at 10uM” value is given as 13%.

On to `CCCc1nnc(SCC(=O)O)n1/N=C/c1ccc2c(c1)OCO2`, for which the “hERG current change (%, negative = inhibition) at 10uM” value is on record as -7.5%.

On to `CC(=O)c1ccc(OCC(=O)N2CCCC(N3CCN(c4ccccc4C)CC3)C2)cc1` (centres unmarked), for which the “hERG current change (%, negative = inhibition) at 10uM” value is listed as -75.2%.

Take `Cc1cccc(N2CCN(c3cc(C)nc4nnnn34)CC2C)c1` (centres unmarked): the “hERG current change (%, negative = inhibition) at 10uM” value is on record as -53.1%.

Consider `OCCC1CN(Cc2ccccc2OC2CCCC2)CCN1Cc1ccsc1` (centres unmarked), for which the “hERG current change (%, negative = inhibition) at 10uM” value is -68.7%.

For `O=c1c2ccccc2nnn1CSc1nc2ccccc2c(=O)n1Cc1ccco1`, the “hERG current change (%, negative = inhibition) at 10uM” value is listed as -6.44%.

With `CC12CCC(C/C1=N\OC(=O)c1c(F)cccc1F)C2(C)C` (centres unmarked), the “hERG current change (%, negative = inhibition) at 10uM” value came out at -0.495%.

For the compound `CCN(CC)S(=O)(=O)c1ccc(C(=O)OCC(=O)Nc2sc3c(c2C#N)CCCCC3)cc1`, the “hERG current change (%, negative = inhibition) at 10uM” value was 8.12%.

`CC(C)C[C@H](NC(=O)C1CC(=O)N(c2ccc3c(c2)OCO3)C1)C(=O)NC1CCCC1` (some centres unmarked): the “hERG current change (%, negative = inhibition) at 10uM” value is -0.704%.

With `COc1ccccc1C(=O)NCc1ccco1`, the “hERG current change (%, negative = inhibition) at 10uM” value was 9.61%.

Regarding `CSc1nc(N2CCOCC2)c2c3c(sc2n1)CCCC3`, the “hERG current change (%, negative = inhibition) at 10uM” value amounted to -2.32%.

`CC(=O)Nc1c(NCC(C)C)c2ccccc2oc1=O`: the “hERG current change (%, negative = inhibition) at 10uM” value is listed as 16.7%.

As for `O=C(COC(=O)/C=C/c1cccs1)NC(c1ccccc1)c1ccccc1`, the “hERG current change (%, negative = inhibition) at 10uM” value came to -2.53%.

`CC(C)NC(=O)/C(=C\c1cccc([N+](=O)[O-])c1)NC(=O)c1ccccc1`: the “hERG current change (%, negative = inhibition) at 10uM” value was -18.1%.

Turning to `O=C(NCC(c1ccco1)N1CCc2ccccc21)c1c(F)cccc1F` (centres unmarked), the “hERG current change (%, negative = inhibition) at 10uM” value is -7.53%.

As for `Cn1c(=O)cc(OCCCC(=O)NCCN2CCN(c3ccccc3F)CC2)c2ccccc21`, the “hERG current change (%, negative = inhibition) at 10uM” value is on record as -7.18%.

With `CCOC(=O)CSc1ncnc2c1sc1nc(N3CCOCC3)c3c(c12)CCCC3`, the “hERG current change (%, negative = inhibition) at 10uM” value was 12.7%.

With `Cc1cc(N2CCN(C(=O)/C=C/C(=O)O)CC2)c2ccccc2n1`, the “hERG current change (%, negative = inhibition) at 10uM” value is listed as 32.4%.

As to `CCn1c(NCc2cc(OC)ccc2OC)nc2ccccc21`, the “hERG current change (%, negative = inhibition) at 10uM” value is reported as -22.8%.

With `O=C(CSc1nn(-c2ccc(F)cc2)c(=S)s1)N1CCN(C(=O)c2ccco2)CC1`, the “hERG current change (%, negative = inhibition) at 10uM” value is -75%.

Turning to `CCOP(=O)(OCC)C(NC(=O)c1cccs1)c1ccccc1` (centres unmarked), the “hERG current change (%, negative = inhibition) at 10uM” value is on record as 23.5%.

On to `CCOc1ccc(NC(=O)CN(C)C(=O)CC2OC(=O)c3ccccc32)cc1OCC` (centres unmarked), for which the “hERG current change (%, negative = inhibition) at 10uM” value is on record as 0.75%.

Regarding `N#Cc1nc(-c2ccco2)oc1N1CCN(C(c2ccccc2)c2ccccc2)CC1`, the “hERG current change (%, negative = inhibition) at 10uM” value is -0.82%.

As to `Cc1ccc(C(=O)N/C(=C/c2cccc([N+](=O)[O-])c2)C(=O)NC(C)C)cc1`, the “hERG current change (%, negative = inhibition) at 10uM” value is -51.8%.

Take `CC(C)(C)C1CCc2c(sc(NC(=O)c3cccs3)c2C(=O)N2CCCCC2)C1` (centres unmarked): the “hERG current change (%, negative = inhibition) at 10uM” value was found to be 7.32%.

With `O=c1c2[nH]c3ccccc3c2ncn1CCN1CCOCC1`, the “hERG current change (%, negative = inhibition) at 10uM” value is recorded as 4.87%.

For the compound `O=C1C(Cc2cccc([N+](=O)[O-])c2)S/C(=N/N=C/c2ccco2)N1c1ccccc1` (centres unmarked), the “hERG current change (%, negative = inhibition) at 10uM” value was 2.64%.

`COc1ccccc1C(=O)O/N=C(/c1ccncc1)c1ccc([N+](=O)[O-])cc1`: the “hERG current change (%, negative = inhibition) at 10uM” value was -67.9%.

With `COc1ccccc1N1CCN(S(=O)(=O)c2ccc(-n3cnnn3)c(C)c2)CC1`, the “hERG current change (%, negative = inhibition) at 10uM” value was determined as -13.7%.

Regarding `O=C(CNC(=O)c1ccccc1F)OCc1csc(-c2ccccc2)n1`, the “hERG current change (%, negative = inhibition) at 10uM” value was 14.6%.

On to `O=C(CN1CCN(c2ccccn2)CC1)Nc1ccc(Br)cc1`, for which the “hERG current change (%, negative = inhibition) at 10uM” value is given as -57.7%.

In the case of `COc1ccc(N2CCN(CCNC(=O)C3CCN(S(=O)(=O)c4cccs4)CC3)CC2)cc1`, the “hERG current change (%, negative = inhibition) at 10uM” value is recorded as -50.7%.

`Cc1cc2c(=O)n(Cc3ccco3)c(SCC(=O)c3ccc(Cl)s3)nc2s1`: the “hERG current change (%, negative = inhibition) at 10uM” value is -18.6%.

Regarding `CCN(CC)CC(=O)N1CCCC(C(=O)c2ccccc2OC)C1` (centres unmarked), the “hERG current change (%, negative = inhibition) at 10uM” value stood at -10.3%.
